For 38 molecules, outcome and AC50 results are on record in PubChem BioAssay (EPA / NIEHS).

Molecules are shown by their SMILES. Active and inactive are the calls of the source. Rule for the calls: active = hit-call score of the fitted dose curve at least 0.9, where 1 is the maximum; inactive = score below 0.9.

Read-out in the test: Secreted IgG (sIgG), gene 3500
Briefly: BSK_BT_sIgG: BioMAP Diversity Plus: BT Assay for Secreted IgG (sIgG) Biomarker Activity (AID 2284226). The settings on record: primary human B cells with PBMC. How it is done:
BSK_BT is a cell-based, multiplexed-readout assay that uses B cell and peripheral blood mononuclear cells, a human vascular primary cell co-culture, with measurements taken at 24 hours after chemical dosing in a microplate: 96-well plate.BSK_BT_sIgG is an assay component measured in the BSK_BT assay. It measures secreted IgG related to regulation of gene expression using ELISA technology.Data from the assay component BSK_BT_sIgG was analyzed at the endpoint, BSK_BT_sIgG, in the positive analysis fitting direction relative to DMSO as the negative control and baseline of activity. Using a type of cytokine quantitation reporter, gain or loss-of-signal activity can be used to understand protein changes. To generalize the intended target to other relatable targets, this assay endpoint is annotated to the 'immunoglobulin' intended target family, where the subfamily is 'IgG'.
The levels of cell surface (or secreted, indicated by the prefix "s") biomarker endpoints were measured by ELISA. Overt cytotoxicity to cells in confluent adherent cultures (all systems other than the BT system) was assessed by measuring total protein levels using sulforhodamine B (SRB) staining in parallel cultures at the time of biomarker measurements, indicated as SRB endpoints. For proliferation assays for adherent cell types, individual cell types are cultured at sub-confluence and relative cell numbers quantified by SRB staining at time points optimized for each system (48 h: 3C and CASM3C systems; 72 h: BT and HDF3CGF systems; 96 h: SAg system). SRB was performed by staining cells with 0.1% SRB after fixation with 10% TCA and reading wells at 560 nm.Viability and proliferation of PBMC (T cells) was quantified by Alamar Blue reduction for the SAg and BT systems. For PBMC viability (referred to as PBMC Cytotoxicity within the assay endpoint names), cells were plated (75,000/well in a 96-well plate) and then chemical samples added for 1 h before addition of activators, SEB and TSST-1 (20 ng/mL final concentration each). Cells were incubated for 90 h. Then, Alamar Blue (20 uL/well) (Invitrogen, Cat DAL1100) was added for 6 h, and the plates were read with a fluorescence microplate reader at 546/580 nm (excitation/emission). For PBMC proliferation, cells were plated and activated as above but incubated for only 16 h prior to addition of Alamar Blue. Plates were read after 6 h.
For `CC(=O)Nc1ccccc1O`, the outcome was inactive.

`CN(CCOc1ccc(CC2SC(=O)NC2=O)cc1)c1ccccn1` (stereo not drawn): the result was inactive. `O=C1CCCCCCCCCCCCCCO1`: the AC50 (commonly the midpoint of the concentration-response curve, whichever way the signal moves) was 23.4 µM (active). Same read-out and setting: the same measure for `O=C(O)C[C@H](O)C[C@H](O)/C=C/c1c(C2CC2)nc2ccccc2c1-c1ccc(F)cc1`: 0.122 µM (active).

As for `CC(C)Oc1ccccc1O`, the outcome was inactive.

For the molecule `C=C[Si](OCC)(OCC)OCC`, the result was inactive.

For `O=[N+]([O-])c1cc(C(F)(F)F)ccc1Cl`, the result was inactive. On to `CCCCC/C=C/C=C/C=O`, for which the AC50 was 29 µM (active).

As for `CCn1c2ccccc2c2cc(N)ccc21`, the AC50 is 15.4 µM (active). On the same count and under the same terms, the same measure for `CCCCCCCCCC=O`: 20 µM (active). As for `COC(=O)c1ccc(C)cc1`, the outcome was inactive. Same read-out and setting: the value for `CCCCC(CC)COCCC#N` (stereo not drawn) was “inactive”. On to `CC(=O)O[C@]1(C(C)=O)CC[C@H]2[C@@H]3C[C@H](C)C4=CC(=O)CC[C@]4(C)[C@H]3CC[C@@]21C`, for which the AC50 was 14.4 µM (active).

For `BrC1CCC(Br)C(Br)CCC(Br)C(Br)CCC1Br` (stereo not drawn), the AC50 is 9.16 µM (active).

On to `C=C(C)C(=O)O[C@H]1C[C@@H]2CC[C@@]1(C)C2(C)C`, for which the result was inactive.

Turning to `CCCCCCCCCCCCCCCCCC(=O)OCC(CC)CCCC` (stereo not drawn), the outcome was inactive.

Regarding `C#C[C@]1(O)CC[C@H]2[C@@H]3CCC4=Cc5oncc5C[C@]4(C)[C@H]3CC[C@@]21C`, the AC50 is 14.3 µM (active). Regarding `Cc1ccc(O)c(C(C)(C)C)c1`, the result was inactive.

Take `Cc1ccc(Nc2ccc(O)c3c2C(=O)c2ccccc2C3=O)cc1`: the result was inactive. As for `Cc1ccc2n[nH]nc2c1`, the outcome was inactive. Take `O=C(O)c1cn(C2CC2)c2cc(N3CCNCC3)c(F)cc2c1=O`: the result was inactive. Same read-out and setting: the same measure for `O=C(O)c1cn(-c2ccc(F)cc2)c2cc(N3CCNCC3)c(F)cc2c1=O`: “inactive”. For the molecule `CCCCC(CC)COC(=O)/C=C\C(=O)OCC(CC)CCCC` (stereo not drawn), the AC50 was 7.47 µM (active). As to `c1ccc2c(c1)c1cccc3ccc4cccc2c4c31`, the AC50 was 20 µM (active). `O=P(c1ccccc1)(c1ccccc1)c1ccccc1`: the result was inactive. In the case of `CC(=O)/C=C/C1=C(C)CCCC1(C)C`, the result was inactive. Turning to `CCCCCCCCC=O`, the outcome was inactive.

Regarding `CC(C)c1ccc(C(C)C)cc1`, the result was inactive. On the same count and under the same terms, the same measure for `CC1CCC(C(C)CS)CC1S` (stereo not drawn): “inactive”; for `Nc1cc([N+](=O)[O-])ccc1Cl`: “inactive”. Still for that read-out and setting: the value for `CNC[C@H](O)c1cccc(O)c1` was “inactive”.

As for `O=C=NC1CCC(CC2CCC(N=C=O)CC2)CC1` (stereo not drawn), the AC50 is 31 µM (active). In the case of `CC1COc2ccccc2N1C(=O)C(Cl)Cl` (stereo not drawn), the AC50 was 20 µM (active). `CCc1c(C)cc(N)c(CC)c1N`: the result was inactive.

For `c1ccc2sc(SN(C3CCCCC3)C3CCCCC3)nc2c1`, the outcome was inactive. Same read-out and setting: the value for `O=C1OC2(c3cc(Br)c(O)c(Br)c3Oc3c2cc(Br)c(O)c3Br)c2c(Cl)c(Cl)c(Cl)c(Cl)c21` was “inactive”. Regarding `N#Cc1ccc(CC(=NNC(=O)Nc2ccc(OC(F)(F)F)cc2)c2cccc(C(F)(F)F)c2)cc1`, the AC50 is 9.95 µM (active). Regarding `CC(C)(COC(=O)c1ccccc1)COC(=O)c1ccccc1`, the AC50 was 29.9 µM (active).
